According to PubChem BioAssay (NCATS):
Several values for one entry are separate records, joined by “and”; a condition that tells them apart may be missing. Identical values can stand only once. Records with an inconclusive call do not appear. A number with no mark means an inactive call. Activity calls are given as the source filed them. The call rests on the fitted dose curve; in most records, active means well fitted curve in the direction sought with a large enough effect; inconclusive means small, poorly fitted or top-dose-only effect, or another doubt; inactive means no such curve, though single readings can be large or run the other way.

test: qHTS Assay for Identifying Gametocytocidal Compounds (AID 743244);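 on max response: actives lower the fluorescent signal which means gametocytes are killed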; settings: P. falciparum 3D7 stage III-V gametocytes, alamarBlue, 72 h; max response: hits give low values
Excerpt: Malaria cases and deaths have dropped 50% in 29 countries since 2000 due to the combined effects of long-lasting insecticidal bednets, indoor residual spraying, and artemisinin-based combination therapies (ACTs). This success has raised hopes for malaria eradication and consequently stimulated interest in developing new reagents that block gametocyte transmission such as novel and safe gametocytocidal drugs. However, previous drug development efforts have focused primarily on the asexual parasites that cause symptoms, but not malaria transmission. Consequently, patients can remain infectious for weeks after the clearance of asexual parasites and clinical symptoms. To be transmitted from person to person via a mosquito, the parasites must switch from asexual to sexual development and produce male and female gametocytes. Malaria gametocytes consist of five stages (I, II, III, IV and V). The late stage gametocytes (III, IV and V) are difficult to be cultured in vitro and the long lifespan of mature gametocytes allows them being transmitted from host to mosquitoes unless they are completely eliminated by gametocytocidal agents. To identify gametocytocidal compounds which are capable of killing late stage P. falciparum gametocytes, a high throughput gametocyte viability assay was employed. This assay uses oxidoreduction indicator, alamarBlue, as a general measure of metabolic activity of gametocytes. Within live cells, the nonfluorescent resazurin is reduced to resorufin, a bright red fluorescence dye. Fluorescence decreases upon treatment of gametocytocidal compounds. P. falciparum gametocyte (3D7 strain) was used in this study.
The 1536-well gametocycidal viability assay was based on the previous method of Tanaka et al. Stage III-V gametocytes were tested against three compound libraries, including 4265 compounds from NCGC pharmaceutical collection, 400 from Malaria Box library, and 550 from an internal collection of kinase inhibitors. Briefly, 2.5 ul/well incomplete medium was dispensed into each well of 1,536-well plates using the Multidrop Combi followed by 23 nl compound transferring using the NX-TR Pintool (WAKO Scientific Solutions, San Diego, CA). Then, 2.5 ul/well of gametocytes was dispensed with a seeding density of 20,000 cells/well using the Multidrop Combi. The assay plates were incubated for 72 h at 37C with 5% CO2. After addition of 5 ul/well of 2X AlamarBlue dye (Life Technologies, cat. no. DAL1100), the plates were incubated for 24 h at 37C with 5% CO2 and then were read in a fluorescence detection mode (Ex = 525 nm, Em = 598 nm) on a ViewLux plate reader (PerkinElmer).
On the % scale 0 is the no-effect control and ±100 the full control effect; potency means the concentration at half of the fitted maximal effect.

Compound	max response	Potency
Nc1nc2ccc(OC(F)(F)F)cc2s1	5.46% and 13.2%	
Cn1c(=O)c(F)c(Nc2ccc(I)cc2F)c2c(=O)n(C[C@@H](O)CO)cnc21	-1.37%	
C[C@H](NC(=O)Cc1cc(F)cc(F)c1)C(=O)N[C@@H]1C(=O)N(C)c2ccccc2-c2ccccc21	-14.2%	
CC(C)c1onc(-c2c(Cl)cccc2Cl)c1COc1ccc(/C=C/c2cccc(C(=O)O)c2)c(Cl)c1	14.5%	
COc1ccc(CCN2CCN(CCCc3ccccc3)CC2)cc1OC	-5.52%	
O=C(C=Cc1ccc(/C=C/C(=O)Nc2ccc(C3=NCCN3)cc2)cc1)Nc1ccc(C2=NCCN2)cc1	6.08%	
c1ccc(-c2nn3c(c2-c2ccnc4cc(OCCN5CCOCC5)ccc24)CCC3)nc1	-4.63%	
OC[C@H](Cc1ccccc1)Nc1nc(Oc2ccc3c(c2)CCC3)nc2c1ncn2Cc1ccc(-c2ccccc2)cc1	-2.93%	
CCCn1c(=O)c2[nH]c(C34CC5CC3C[C@@H](C5)C4)nc2n(CCC)c1=O	25.8%	
O=C(O)[C@@H](c1ccc(OCc2ccc3ccccc3n2)cc1)C1CCCC1	46.8%	
c1ccc([C@H]2CN3CCSC3=N2)cc1	4.37%	
CN(C)c1ccc(C2Nc3ccc4ccccc4c3C3=C2C(=O)CC(C)(C)C3)cc1Br (stereo not given)	-26.5%	
Nc1ncnc2nc(-c3ccc(N4CCOCC4)nc3)cc(-c3cccc(Br)c3)c12	-13.8%	
CCOc1ccn(-c2ccc(F)cc2)c(=O)c1C(=O)Nc1ccc(Oc2ccnc(N)c2Cl)c(F)c1	18.8%	
Cc1ccnc(NS(=O)(=O)c2ccc(NC(=O)Nc3ccc(S(=O)(=O)Nc4nccc(C)n4)cc3)cc2)n1	-10.8%	
Cc1c(C)c2c(c(C)c1O)CCC(C)(COc1ccc(CC3SC(=O)NC3=O)cc1)O2 (stereo not given)	13.5% and 17.4%	
Cc1cc2c(F)c(Oc3ncnn4cc(OC[C@@H](C)O)c(C)c34)ccc2[nH]1	-5%	
C[C@]1(c2nc3c(C(N)=O)cccc3[nH]2)CCCN1	20.1%	
CNCc1ccc(-c2[nH]c3cc(F)cc4c3c2CCNC4=O)cc1		29.6 µM (active)
COc1c(Cl)cc2c([nH]c3cnccc32)c1NC(=O)c1cccnc1C	20.9%	

Compound	max response	Potency
COc1cc(F)c(F)c(Nc2ccc(I)cc2F)c1NS(=O)(=O)C1(C[C@H](O)CO)CC1	19.8%	
Cc1cc([C@@H](C)Nc2ccccc2C(=O)O)c2nc(N3CCOCC3)cc(=O)n2c1	-4.48%	
CCc1cncnc1N1CCN(Cc2nc3ccc(C(F)(F)F)cc3[nH]2)CC1	8.68%	
Nc1nc2[nH]cc(CCc3ccc(C(=O)N[C@@H](CCC(=O)O)C(=O)O)cc3)c2c(=O)[nH]1	97.2% and -5.73%	
Oc1ccc(C2CNCCc3c2cc(O)c(O)c3Cl)cc1 (stereo not given)	2.69% and -7.1%	
O=S(=O)(N=Cc1c(O)ccc2ccccc12)c1cccs1	-5.04%	
COc1cc2nccc(Oc3ccc(NC(=O)NC4CC4)c(Cl)c3)c2cc1C(N)=O	-10.8%	
CCC(C)(C)C(=O)O[C@H]1C[C@@H](C)C=C2C=C[C@H](C)[C@H](CC[C@@H]3C[C@@H](O)CC(=O)O3)[C@H]21	5.81%	
COc1cc(Oc2ccnc3cc(OC)c(OC)cc23)ccc1NC(=O)NC(C)c1nccs1 (stereo not given)	6.55%	
CCCS(=O)(=O)Nc1ccc(F)c(C(=O)c2c[nH]c3ncc(Cl)cc23)c1F	35.4%	
O=c1n(CCCN2CCN(c3cccc(Cl)c3)CC2)nc2ccccn12	8.61% and 11.5%	
C[C@]12CC[C@H](O)CC1=CC[C@@H]1[C@H]2CC[C@]2(C)C(c3cccnc3)=CC[C@H]12	-8.9%	
CC(c1cc2ccccc2s1)N(O)C(N)=O (stereo not given)	2.55%	
O=C1[C@H](Cc2ccc(O)cc2)N2C(=O)CCN(C(=O)NCc3ccccc3)[C@H]2CN1Cc1cccc2ccccc12	-13%	
CNC(=O)c1ccc(C)c(-n2c(C)cc(OCc3ccc(F)cc3F)c(Br)c2=O)c1	32.9%	
Cc1ccc(-n2nc(C(C)(C)C)cc2NC(=O)Nc2ccc(OCCN3CCOCC3)c3ccccc23)cc1		12.6 µM (active)
COc1ccccc1[C@H](c1cccc2ccccc12)[C@@](C)(C#N)C(=O)N1CCC(c2cccc(C(F)(F)F)c2)CC1	-0.358%	
CCOC(=O)C1=C[C@]2(CC)CCCN3CCc4c(n1c1ccccc41)[C@@H]32	-1.66%	
Cc1cc(SCc2sc(-c3ccc(C(F)(F)F)cc3)nc2C)ccc1OCC(=O)O	25.7%	
CCCc1nn(C)c2c(=O)[nH]c(-c3cc(S(=O)(=O)N4CCN(C)CC4)ccc3OCC)nc12	18.4%	
